# Source: the supplement of paper PMC10849652
# About 8,800 targets were measured; listed, in parts, are those with a hit and a random draw of the rest. About 0.5% of all pairs of compound and target were hits. Unmarked numbers belong to inactive results.
# Tests used:
# Assay in all cases: log2 fold change, soluble protein after heating vs DMSO (PISA); higher = thermal stabilisation; K562 lysate, 10 uM; active = over 0.2 and 3.5 SD of the protein, either way, in both replicates (recomputed)
# vemurafenib = compound: CCCS(=O)(=O)Nc1ccc(F)c(C(=O)c2c[nH]c3ncc(-c4ccc(Cl)cc4)cc23)c1F [vemurafenib]
# Method in brief: (§1)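 K562 pellets were dounce-homogenised in PBS pH 7.4 with 1 mM MgCl2, and the crude extract at 1 mg/mL protein was treated with 10 μM compound for 30 min. Aliquots were heated for 3 min across 48°C-58°C, pooled, and brought to 0.5% NP-40 at 4°C; soluble protein was the supernatant after 21,000xg for 90 min. Soluble protein was quantified by TMTpro 16plex LC-MS/MS with channel sums equalised, and reported as log2 fold change in thermal stability against DMSO controls, with values from duplicates.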
# [1] = compound: CCCS(=O)(=O)Nc1ccc(F)c(C(=O)c2c[nH]c3ncc(Cl)cc23)c1F
# Method in brief: as §1
# barasertib = compound: CCN(CCCOc1ccc2c(Nc3cc(CC(=O)Nc4cccc(F)c4)[nH]n3)ncnc2c1)CCOP(=O)(O)O [barasertib]
# Method in brief: as §1
# [2] = compound: CC[C@@H]1C(=O)N(C)c2cnc(Nc3ccc(C(=O)NC4CCN(C)CC4)cc3OC)nc2N1C1CCCC1
# Method in brief: as §1
# volasertib = compound: CC[C@@H]1C(=O)N(C)c2cnc(Nc3ccc(C(=O)N[C@H]4CC[C@H](N5CCN(CC6CC6)CC5)CC4)cc3OC)nc2N1C(C)C [volasertib]
# Method in brief: as §1
# [3] = compound: CCn1c(C(=O)N(C2CC2)C2CC2)cc2c3c(ncn3C)c(Nc3cc(C)n(C)n3)nc21
# Method in brief: as §1
# [4] = compound: CCn1cc(-c2ccnc3[nH]c(-c4cccc(CN(C)C)c4)cc23)c(-c2ccc(NC(=O)N(C)C)cc2)n1
# Method in brief: as §1
# [5] = compound: CN1CCC(CNc2ccc3ncc(-c4cccc(OC(F)(F)F)c4)n3n2)CC1
# Method in brief: as §1
# saracatinib = compound: CN1CCN(CCOc2cc(OC3CCOCC3)c3c(Nc4c(Cl)ccc5c4OCO5)ncnc3c2)CC1 [saracatinib]
# Method in brief: as §1
# sotrastaurin = compound: CN1CCN(c2nc(C3=C(c4c[nH]c5ccccc45)C(=O)NC3=O)c3ccccc3n2)CC1 [sotrastaurin]
# Method in brief: as §1
# alvocidib = compound: CN1CC[C@H](c2c(O)cc(O)c3c(=O)cc(-c4ccccc4Cl)oc23)[C@H](O)C1 [alvocidib]
# Method in brief: as §1
# Tubastatin A = compound: CN1CCc2c(c3ccccc3n2Cc2ccc(C(=O)NO)cc2)C1 [Tubastatin A]
# Method in brief: as §1
# [6] = compound: CNC(=O)C1=CC=CC=C1NC2=NC(=NC=C2Cl)NC3=C(C=C(C=C3)N4CCOCC4)OC
# Method in brief: as §1
# defactinib = compound: CNC(=O)c1ccc(Nc2ncc(C(F)(F)F)c(NCc3nccnc3N(C)S(C)(=O)=O)n2)cc1 [defactinib]
# Method in brief: as §1
# [7] = compound: CNc1nc(-c2ccc3c(N)n[nH]c3c2)cc(N2C[C@@H](C(=O)NC3CCCCC3)CC[C@H]2C)n1
# Method in brief: as §1
# encorafenib = compound: COC(=O)N[C@@H](C)CNc1nccc(-c2cn(C(C)C)nc2-c2cc(Cl)cc(NS(C)(=O)=O)c2F)n1 [encorafenib]
# Method in brief: as §1
# [8] = compound: COC(=O)[C@H](CCSC)NC(=O)C1=C(C=C(C=C1)NC[C@H](CS)N)C2=CC=CC=C2
# Method in brief: as §1
# alisertib = compound: COc1cc(Nc2ncc3c(n2)-c2ccc(Cl)cc2C(c2c(F)cccc2OC)=NC3)ccc1C(=O)O [alisertib]
# Method in brief: as §1
# [9] = compound: COc1cc2nc(-c3cc(F)ccc3O)nc(N[C@@H]3CNC[C@H]3C(C)(C)O)c2cc1OC
# Method in brief: as §1
# gefitinib = compound: COc1cc2ncnc(Nc3ccc(F)c(Cl)c3)c2cc1OCCCN1CCOCC1 [gefitinib]
# Method in brief: as §1
# Sequence of UniProt Q8WYA6 (Q8WYA6 whole entry, looked up): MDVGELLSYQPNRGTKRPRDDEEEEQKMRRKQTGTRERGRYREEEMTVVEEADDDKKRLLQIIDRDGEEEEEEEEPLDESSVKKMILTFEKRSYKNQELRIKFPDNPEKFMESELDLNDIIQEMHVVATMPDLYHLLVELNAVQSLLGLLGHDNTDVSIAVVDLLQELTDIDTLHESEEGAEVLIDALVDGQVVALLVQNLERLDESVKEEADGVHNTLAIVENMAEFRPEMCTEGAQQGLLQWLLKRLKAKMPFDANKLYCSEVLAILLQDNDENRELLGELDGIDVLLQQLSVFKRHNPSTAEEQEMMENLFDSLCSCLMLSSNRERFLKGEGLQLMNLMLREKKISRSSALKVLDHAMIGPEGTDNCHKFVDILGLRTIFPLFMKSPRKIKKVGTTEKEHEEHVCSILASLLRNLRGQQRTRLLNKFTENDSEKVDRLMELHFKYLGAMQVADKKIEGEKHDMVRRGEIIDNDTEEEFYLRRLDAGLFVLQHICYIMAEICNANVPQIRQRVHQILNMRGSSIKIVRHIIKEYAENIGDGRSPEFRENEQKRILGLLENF
# Sequence of UniProt P61923 (P61923 whole entry, looked up): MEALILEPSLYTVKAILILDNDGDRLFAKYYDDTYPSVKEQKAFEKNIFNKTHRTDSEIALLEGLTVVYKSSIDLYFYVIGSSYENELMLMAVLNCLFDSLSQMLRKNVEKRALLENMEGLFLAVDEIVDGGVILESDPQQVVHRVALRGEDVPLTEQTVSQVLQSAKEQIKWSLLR
# Sequence of UniProt Q8WWK9 (Q8WWK9 whole entry, looked up): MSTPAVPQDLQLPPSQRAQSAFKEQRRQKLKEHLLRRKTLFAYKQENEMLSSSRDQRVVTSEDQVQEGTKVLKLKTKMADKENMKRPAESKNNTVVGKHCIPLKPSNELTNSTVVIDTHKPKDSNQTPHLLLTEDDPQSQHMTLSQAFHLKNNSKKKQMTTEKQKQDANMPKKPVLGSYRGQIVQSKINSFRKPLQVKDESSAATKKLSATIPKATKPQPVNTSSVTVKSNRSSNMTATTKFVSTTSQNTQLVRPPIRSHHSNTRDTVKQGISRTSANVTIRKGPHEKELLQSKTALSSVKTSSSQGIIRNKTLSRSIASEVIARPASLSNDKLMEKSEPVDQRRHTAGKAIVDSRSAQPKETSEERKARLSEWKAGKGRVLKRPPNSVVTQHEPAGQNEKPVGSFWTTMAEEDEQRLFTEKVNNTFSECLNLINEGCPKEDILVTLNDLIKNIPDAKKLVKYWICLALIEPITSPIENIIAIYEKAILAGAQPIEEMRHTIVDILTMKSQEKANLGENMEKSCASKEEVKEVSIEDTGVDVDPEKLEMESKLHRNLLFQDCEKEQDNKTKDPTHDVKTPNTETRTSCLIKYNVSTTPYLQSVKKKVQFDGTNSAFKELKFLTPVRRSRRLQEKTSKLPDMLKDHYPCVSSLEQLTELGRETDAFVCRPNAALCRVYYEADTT
# Sequence of UniProt Q9BQ75 (Q9BQ75 whole entry, looked up): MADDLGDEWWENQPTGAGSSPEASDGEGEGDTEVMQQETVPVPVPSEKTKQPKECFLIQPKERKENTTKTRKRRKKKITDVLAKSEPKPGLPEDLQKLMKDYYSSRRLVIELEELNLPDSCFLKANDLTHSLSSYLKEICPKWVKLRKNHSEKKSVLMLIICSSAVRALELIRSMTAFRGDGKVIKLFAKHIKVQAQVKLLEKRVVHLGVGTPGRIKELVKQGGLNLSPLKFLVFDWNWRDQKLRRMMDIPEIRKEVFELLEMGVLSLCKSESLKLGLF
# Sequence of UniProt Q96N67 (Q96N67 whole entry, looked up): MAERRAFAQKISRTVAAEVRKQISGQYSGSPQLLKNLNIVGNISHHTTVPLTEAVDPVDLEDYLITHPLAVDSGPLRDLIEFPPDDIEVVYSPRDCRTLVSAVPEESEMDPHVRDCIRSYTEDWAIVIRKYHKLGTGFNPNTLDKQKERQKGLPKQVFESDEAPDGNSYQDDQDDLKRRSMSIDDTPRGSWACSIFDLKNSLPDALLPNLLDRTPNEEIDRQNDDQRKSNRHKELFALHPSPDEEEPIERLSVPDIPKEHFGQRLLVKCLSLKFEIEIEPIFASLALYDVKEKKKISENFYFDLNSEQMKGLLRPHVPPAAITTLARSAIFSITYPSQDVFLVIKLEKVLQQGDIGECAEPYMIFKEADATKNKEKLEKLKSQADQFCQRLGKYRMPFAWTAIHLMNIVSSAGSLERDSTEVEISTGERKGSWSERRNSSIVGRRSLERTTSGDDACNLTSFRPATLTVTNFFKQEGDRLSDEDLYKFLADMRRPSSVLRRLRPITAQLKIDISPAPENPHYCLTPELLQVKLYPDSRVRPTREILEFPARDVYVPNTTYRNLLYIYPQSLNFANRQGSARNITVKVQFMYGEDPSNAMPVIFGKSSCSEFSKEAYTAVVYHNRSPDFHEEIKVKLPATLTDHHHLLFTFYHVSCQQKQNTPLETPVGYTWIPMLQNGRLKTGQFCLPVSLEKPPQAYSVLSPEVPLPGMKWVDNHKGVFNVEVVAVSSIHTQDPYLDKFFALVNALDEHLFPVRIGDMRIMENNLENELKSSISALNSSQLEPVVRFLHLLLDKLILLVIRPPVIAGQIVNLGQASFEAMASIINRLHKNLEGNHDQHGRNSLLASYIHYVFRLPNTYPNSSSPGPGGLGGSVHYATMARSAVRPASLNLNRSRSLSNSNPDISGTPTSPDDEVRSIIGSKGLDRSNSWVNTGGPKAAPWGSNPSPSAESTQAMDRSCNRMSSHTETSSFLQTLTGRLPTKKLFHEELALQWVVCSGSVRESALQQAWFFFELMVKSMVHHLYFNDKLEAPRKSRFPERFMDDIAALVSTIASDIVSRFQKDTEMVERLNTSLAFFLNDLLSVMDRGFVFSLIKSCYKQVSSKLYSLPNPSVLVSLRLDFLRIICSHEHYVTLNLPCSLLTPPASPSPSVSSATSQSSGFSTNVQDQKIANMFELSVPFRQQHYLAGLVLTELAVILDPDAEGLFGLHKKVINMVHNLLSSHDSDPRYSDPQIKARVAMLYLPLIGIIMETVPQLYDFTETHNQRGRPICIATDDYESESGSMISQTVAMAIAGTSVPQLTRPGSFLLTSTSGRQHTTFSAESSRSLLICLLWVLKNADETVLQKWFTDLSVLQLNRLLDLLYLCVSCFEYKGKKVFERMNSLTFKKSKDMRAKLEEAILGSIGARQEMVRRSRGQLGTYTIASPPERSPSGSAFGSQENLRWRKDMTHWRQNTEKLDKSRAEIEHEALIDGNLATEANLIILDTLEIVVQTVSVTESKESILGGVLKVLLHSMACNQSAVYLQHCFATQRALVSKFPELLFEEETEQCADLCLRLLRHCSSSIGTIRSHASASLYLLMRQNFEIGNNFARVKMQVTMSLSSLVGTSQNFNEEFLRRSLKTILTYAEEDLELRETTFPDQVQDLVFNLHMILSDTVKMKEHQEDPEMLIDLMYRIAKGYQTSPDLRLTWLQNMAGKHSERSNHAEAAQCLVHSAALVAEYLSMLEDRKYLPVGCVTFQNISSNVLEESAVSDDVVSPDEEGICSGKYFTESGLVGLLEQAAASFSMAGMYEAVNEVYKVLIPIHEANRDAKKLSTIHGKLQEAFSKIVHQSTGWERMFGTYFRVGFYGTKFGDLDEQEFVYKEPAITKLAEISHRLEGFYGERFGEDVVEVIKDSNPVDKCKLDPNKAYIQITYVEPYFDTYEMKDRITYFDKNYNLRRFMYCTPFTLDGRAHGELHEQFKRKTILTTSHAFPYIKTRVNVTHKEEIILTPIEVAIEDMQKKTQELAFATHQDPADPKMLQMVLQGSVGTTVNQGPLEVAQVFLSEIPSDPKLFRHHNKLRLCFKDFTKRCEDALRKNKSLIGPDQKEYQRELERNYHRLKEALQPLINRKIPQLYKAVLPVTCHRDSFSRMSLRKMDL
# Sequence of UniProt O76075 (O76075 whole entry, looked up): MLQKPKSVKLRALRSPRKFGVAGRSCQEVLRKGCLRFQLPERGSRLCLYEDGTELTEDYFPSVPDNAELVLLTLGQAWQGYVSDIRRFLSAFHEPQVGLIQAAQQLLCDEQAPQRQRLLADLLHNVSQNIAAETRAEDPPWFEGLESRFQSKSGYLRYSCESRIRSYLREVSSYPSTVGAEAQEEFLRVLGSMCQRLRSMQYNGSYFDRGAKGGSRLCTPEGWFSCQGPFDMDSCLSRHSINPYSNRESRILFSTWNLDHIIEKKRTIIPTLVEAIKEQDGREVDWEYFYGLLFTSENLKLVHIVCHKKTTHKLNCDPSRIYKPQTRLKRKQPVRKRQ
# Sequence of UniProt Q86Y56 (Q86Y56 whole entry, looked up): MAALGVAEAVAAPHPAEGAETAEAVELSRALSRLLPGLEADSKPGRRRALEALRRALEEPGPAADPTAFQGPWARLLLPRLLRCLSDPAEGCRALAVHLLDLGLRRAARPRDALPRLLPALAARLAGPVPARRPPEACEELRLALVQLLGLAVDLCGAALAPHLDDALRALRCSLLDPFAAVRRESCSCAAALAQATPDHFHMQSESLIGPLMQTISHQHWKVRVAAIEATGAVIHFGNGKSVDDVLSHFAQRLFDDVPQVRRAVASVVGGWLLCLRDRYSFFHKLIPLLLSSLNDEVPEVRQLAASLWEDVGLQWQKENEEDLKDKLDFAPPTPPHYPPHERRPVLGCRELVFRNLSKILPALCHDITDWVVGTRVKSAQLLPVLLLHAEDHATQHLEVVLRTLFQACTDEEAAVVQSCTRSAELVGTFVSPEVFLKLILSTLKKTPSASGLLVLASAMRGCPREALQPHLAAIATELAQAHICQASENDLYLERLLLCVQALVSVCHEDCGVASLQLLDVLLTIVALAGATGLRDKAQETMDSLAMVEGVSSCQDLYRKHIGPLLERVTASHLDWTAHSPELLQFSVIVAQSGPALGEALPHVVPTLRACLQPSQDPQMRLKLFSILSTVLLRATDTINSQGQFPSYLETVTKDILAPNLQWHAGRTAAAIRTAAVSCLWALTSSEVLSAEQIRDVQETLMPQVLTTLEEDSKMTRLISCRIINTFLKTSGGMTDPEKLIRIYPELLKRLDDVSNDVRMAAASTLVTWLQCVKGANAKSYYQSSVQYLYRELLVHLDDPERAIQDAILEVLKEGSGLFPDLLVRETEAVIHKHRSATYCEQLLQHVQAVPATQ
Target,log2 fold change (vemurafenib),log2 fold change [1],log2 fold change (barasertib),log2 fold change [2],log2 fold change (volasertib),log2 fold change [3],log2 fold change [4],log2 fold change [5],log2 fold change (saracatinib),log2 fold change (sotrastaurin),log2 fold change (alvocidib),log2 fold change (Tubastatin A),log2 fold change [6],log2 fold change (defactinib),log2 fold change [7],log2 fold change (encorafenib),log2 fold change [8],log2 fold change (alisertib),log2 fold change [9],log2 fold change (gefitinib)
DFFB (UniProt O76075),0.022,0.044,-0.064,0.037,-0.012,0.1,-0.024,0.061,0.042,0.06,-0.042,-0.007,-0.022,-0.033,-0.022,-0.012,0.015,-0.006,0.011,0.231 (active)
CKAP2 (UniProt Q8WWK9),-0.095,0.01,-0.014,0.073,0.009,-0.024,0.062,-0.094,0.019,0.019,-0.059,-0.009,0.071,-0.075,0.028,0.097,-0.092,-0.044,0.049,0.06
CTNNBL1 (UniProt Q8WYA6),0.004,0.016,0.005,-0.042,-0.041,-0.16,-0.013,-0.091,0.023,0.015,0.027,0.148,-0.004,-0.015,0.417 (active),0.023,0.101,-0.013,-0.027,0.022
CMSS1 (UniProt Q9BQ75),-0.011,0.005,0.023,-0.007,-0.011,0,0.212,-0.086,0.007,-0.003,0.013,-0.036,-0.02,-0.009,-0.032,0.015,0.024,0.02,0.004,0.025
COPZ1 isoform 4 (UniProt P61923),-0.054,-0.004,0.111,0.022,0.019,0.004,-0.015,-0.187,0.018,0.01,0.084,0.055,0.081,0.166,-0.093,-0.011,-0.049,0.045,-0.077,-0.142
DPM1 (UniProt O60762),0.055,0.004,-0.021,0.039,0.001,-0.012,-0.013,-0.058,0.036,0.028,0.084,0.055,-0.005,0.037,0.041,0.01,0.083,0.047,0.013,-0.041
DOCK7 (UniProt Q96N67),0.045,0.021,0.027,-0.057,-0.01,0,-0.068,-0.041,-0.028,0.02,0.007,-0.238,0.006,-0.014,-0.035,0.006,0.038,0.032,0.026,0.017
DNAAF5 (UniProt Q86Y56),-0.006,-0.007,0.03,-0.062,-0.06,0.047,-0.035,-0.049,0.04,0.044,0.024,-0.155,-0.011,-0.009,-0.011,0.073,0.101,0.038,0.012,-0.018
